# Measurements as given in PubChem BioAssay (EPA / NIEHS).
# Active and inactive are the calls of the source. Rule for the calls: active = hit-call score of the fitted dose curve at least 0.9, where 1 is the maximum; inactive = score below 0.9.
# Experiment: APR_HepG2_CellLoss_1hr: Apredica 1-hour HepG2 Assay for Cell Loss (AID 2282668);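 note: curves fitted both ways against DMSO so gain or loss of cells counts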
# Settings: high-content imaging
# Method: APR_HepG2_1hr is a cell-based, multiplexed-readout assay that uses HepG2, a human liver cell line, with measurements taken at 1 hour after chemical dosing in a 384-well plate.APR_HepG2_CellLoss_1hr is one of 10 assay component(s) measured or calculated from the APR_HepG2_1hr assay. It is designed to make measurements of cell number, a form of viability reporter, as detected with fluorescence intensity signals by HCS Fluorescent Imaging technology.Data from the assay component APR_HepG2_CellLoss_1hr was analyzed into 1 assay endpoint. This assay endpoint, APR_HepG2_CellLoss_1hr, was analyzed with bidirectional fitting relative to DMSO as the negative control and baseline of activity. Using a type of viability reporter, measures of all nuclear dna for gain or loss-of-signal activity can be used to understand the viability at the cellular-level. Furthermore, this assay endpoint can be referred to as a secondary readout, because this assay has produced multiple assay endpoints where this one serves a viability function. To generalize the intended target to other relatable targets, this assay endpoint is annotated to the cell cycle intended target family, where the subfamily is proliferation.
# Cells were treated with dimethyl sulfoxide (DMSO) as a solvent control at a final concentration of 0.5% v/v or with compounds in DMSO with a resulting final DMSO concentration of 0.5% v/v. Compound treatment was done at concentrations of 0.39, 0.78, 1.56, 3.12, 6.24, 12.5, 25, 50, 100, and 200 uM in duplicate on each plate. Cells were treated with compounds for 1, 24, or 72 hr. Carbonyl […] m-chloro-phenylhydrazone (CCCP) and taxol were used as positive controls for mitochondrial function and cytoskeletal stability, respectively; DMSO served as the negative control for this experiment. Cells were fixed by the direct addition of 50 uL formaldehyde in Hank's Balanced Salt Solution (HBSS) to a final concentration of 3.7%. After incubation in the fixation medium for 30 min at room temperature (293-298 K), cells were rinsed twice with HBSS and treated with cell permeabilization buffer (16 uL of 0.5% Triton X-100) for 10 min at room temperature (293-298 K) before labeling. For mitochondrial membrane potential and mitochondrial measurements, pre-fixed cells were incubated with 50 uL of MitoTracker Red CMXRos (Invitrogen) at a concentration of 250 nM for 30 min before fixation. In the remaining cases, post-fixed cells were labeled by incubation with a multiplexed mixture of primary antibodies in HBSS for 60 min at room temperature (293-298 K) to detect immunoreactivity of c-Jun (1:500), phospho-histone H3 (1:100), phospho-histone H2A.x (1:200), p53 (1:400), alpha-tubulin (1:200) and Hoechst 33342 (2 ug/mL). Cells were labeled for multiplexed imaging on two separate plates: a) Hoechst 33342, MitoTracker Red, phospho-histone H3, and alpha-tubulin, and b) Hoechst 33342, phospho-histone H2A.x, and c-Jun. A final rinse with HBSS (50 uL) was performed before analysis. The primary and secondary antibodies for the proteins were phospho-histone H3 (rabbit anti-phospho-histone H3 and FITC-donkey anti-rabbit IgG), phospho-histone H2A.x (mouse anti-phospho-histone H2A.x and FITC-donkey anti-mouse IgG), c-Jun (rabbit anti-phospho-c-Jun and Cy3-donkey anti-rabbit IgG), p53 (sheep anti-p53 and Cy5-donkey anti-sheep IgG), alpha-tubulin (mouse anti-alpha-tubulin and Cy5-donkey anti-mouse IgG). These antibodies are available as the CellCiphr HepG2 assay kit (Millipore).Digital images of each well were captured using a Cellomics ArrayScan VTI (Thermo Scientific Cellomics) (0.8 NA objective, 0.63x optical coupler, and XF-93 filter set) at 20x magnification. The images were acquired using the autofocus feature of the ArrayScan instrument, which entails the following steps. First, the camera focuses on channel 1 (Hoechst 33342), where nuclei are identified. Second, a Z offset of 1 um is used for capturing mitochondria (MitoTracker Red). […]
SMILES,outcome,AC50
CCC(C)Nc1c([N+](=O)[O-])cc(C(C)(C)C)cc1[N+](=O)[O-] (stereo not given),inactive,–
Clc1ccccc1-c1nnc(-c2ccccc2Cl)nn1,inactive,–
COP(=S)(OC)Oc1ccc(SC)c(C)c1,inactive,–
CCCN(CCC)c1c([N+](=O)[O-])cc(C(F)(F)F)cc1[N+](=O)[O-],inactive,–
ClC1C(Cl)C(Cl)C(Cl)C(Cl)C1Cl (stereo not given),inactive,–
CC1(C)C(C=C(Cl)Cl)C1C(=O)OC(C#N)c1ccc(F)c(Oc2ccccc2)c1 (stereo not given),inactive,–
CNC(=O)/C=C(\C)OP(=O)(OC)OC,inactive,–
O=[N+]([O-])/N=C1\NCCN1Cc1ccc(Cl)nc1,inactive,–
CC[C@H](C)[C@H]1O[C@]2(C=C[C@@H]1C)C[C@@H]1C[C@@H](C/C=C(\C)[C@@H](O[C@H]3C[C@H](OC)[C@@H](O[C@H]4C[C@H](OC)[C@@H](O)[C@H](C)O4)[C@H](C)O3)[C@@H](C)/C=C/C=C3\CO[C@@H]4[C@H](O)C(C)=C[C@@H](C(=O)O1)[C@]34O)O2 (tested in a mixture with another compound),inactive,–
CC(C)OC(=O)Nc1cccc(Cl)c1,inactive,–
Cc1cc(C)nc(NC(=O)NS(=O)(=O)c2ccccc2C(=O)OC2COC2)n1,inactive,–
O=C1c2ccccc2C(=O)N1SC(Cl)(Cl)Cl,inactive,–
CC(C)(C)C(O)C(Oc1ccc(Cl)cc1)n1cncn1 (stereo not given),inactive,–
Oc1cc(Cl)ccc1Oc1ccc(Cl)cc1Cl,–,114 µM (active)
O=C(Nc1ccccc1)Nc1cnns1,inactive,–
CCC(C)(C)C(=O)OC1=C(c2ccc(Cl)cc2Cl)C(=O)OC12CCCCC2,inactive,–
N#Cc1c(Cl)c(Cl)c(Cl)c(C#N)c1Cl,–,15.8 µM (active)
O=S(=O)(O)C(F)(F)C(F)(F)C(F)(F)C(F)(F)C(F)(F)C(F)(F)C(F)(F)C(F)(F)F,inactive,–
COc1nn(CSP(=S)(OC)OC)c(=O)s1,inactive,–
O=C(NC(=O)c1c(F)cccc1F)Nc1ccc(OC(F)(F)C(F)OC(F)(F)F)c(Cl)c1 (stereo not given),inactive,–

SMILES,outcome,AC50
Cc1[nH]c(=O)n(C(C)(C)C)c(=O)c1Cl,inactive,–
COP(=O)(OC)OC=C(Cl)Cl,inactive,–
COC(=O)c1ccccc1S(=O)(=O)NC(=O)N(C)c1nc(C)nc(OC)n1,inactive,–
Oc1ccc(Cl)cc1Cc1ccccc1,–,118 µM (active)
N#CN,inactive,–
COC(=O)c1ccccc1S(=O)(=O)NC(=O)Nc1nc(C)nc(OC)n1,inactive,–
O=C(O)C(F)(F)C(F)(F)C(F)(F)C(F)(F)C(F)(F)C(F)(F)C(F)(F)F,inactive,–
CN1CSC(=S)N(C)C1,inactive,–
CNC(=O)Oc1cccc(N=CN(C)C)c1,inactive,–
COP(=S)(OC)Oc1ccc([N+](=O)[O-])cc1,inactive,–
COC(=O)c1ccccc1CS(=O)(=O)NC(=O)Nc1nc(OC)cc(OC)n1,inactive,–
CCS(=O)(=O)c1cccnc1S(=O)(=O)NC(=O)Nc1nc(OC)cc(OC)n1,inactive,–
CCN(CC)C(=O)SCc1ccc(Cl)cc1,inactive,–
O=[N+]([O-])c1c(Cl)c(Cl)c(Cl)c(Cl)c1Cl,inactive,–
CCCN(CCOc1c(Cl)cc(Cl)cc1Cl)C(=O)n1ccnc1,inactive,–
[2H]C1([2H])[n+]2ccccc2-c2cccc[n+]2C1([2H])[2H],inactive,–
CCOc1nc(NC)nc(NC(=O)NS(=O)(=O)c2ccccc2C(=O)OC)n1,inactive,–
CCc1ccc(C(=O)NN(C(=O)c2cc(C)cc(C)c2)C(C)(C)C)cc1,inactive,–
CC(C)(C)C(O)/C(=C\c1ccc(Cl)cc1Cl)n1cncn1 (stereo not given),inactive,–
CCOC1Oc2ccc(OS(C)(=O)=O)cc2C1(C)C (stereo not given),inactive,–
